Source: PubChem BioAssay (National Center for Advancing Translational Sciences (NCATS))
An excerpt weighted towards active compounds, which were near 6.8% of everything screened.
SW480 rerep: inducers of DNA re-replication in SW480 colon cancer cells; SW480 DNA re-replication, Hoechst DNA content imaging, 48 h; Potency, µM (highest dose often 46.1 µM), for the others: top-dose re-replication activation, hits mostly activators; hit rate 1.8% among 340,000; AID 624297; further: % of control where 0% means no effect; nearly all actives have a fitted effect of over 55% in size
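First, 250 cells per well were seeded. Next, compound or vehicle (23 nL) was pinned in, plates sat 48 hr at 37 C. Finally Hoechst was added for 40 min before fluorescence scanning.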
PINK1 modulator: changes PINK1 expression. PINK1 immunofluorescence, high-content cytometry, 24 h. Potency, µM (top dose mostly 76.6 µM), inactives show top-dose activation (PINK1 increase), actives largely listed as activators. hit rate 0.2% among 410,000. AID 624263; active means well fitted activation curve with a large enough effect; inconclusive means small, poorly fitted or top-dose-only effect; cell line not stated here; further: % of control where 0% means no effect; nearly all actives have a fitted effect of over 65% in size
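Measures PINK1 amount and localization on or inside mitochondria by immunofluorescence. Stable cells get compounds at 5 concentrations for 24 hours before fixation and staining; CCCP controls included.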
MCF10A rerep: inducers of DNA re-replication in MCF 10A breast cells; Potency, µM (series often up to 46.1 µM), inactives show at the top dose activity, positive = re-replication, actives largely listed as activators; MCF 10A DNA re-replication, Hoechst nuclear intensity, 48 h; hit rate 2.9% among 350,000; AID 624296; further: % of control where 0% means no effect; nearly all actives have a fitted effect of over 50% in size
KB-V1 MDR tox: kills drug-selected multidrug resistant KB-V1 cells; hit rate 3.4% among 400,000; KB-V1 MDR cells viability, CellTiter-Glo, 72 h; Potency, µM (highest dose often 46.1 µM), usual class: cytotoxic; AID 1347076; further: on the % scale 0 is the no-effect control and ±100 the full control effect; nearly all actives have a fitted effect of over 60% in size
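In this primary screen, KB-V1 cells overexpressing P-gp are incubated with library compounds (lowest to highest concentration) for 72 h at 37 degrees C before a luminescent ATP viability read.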
KB-3-1 tox: KB-3-1 parental cell cytotoxicity. KB-3-1 viability, CellTiter-Glo ATP luminescence, 72 h. Potency, µM (series often up to 46.1 µM), most hits filed as cytotoxic. hit rate 1.4% among 400,000; further: on the % scale 0 is the no-effect control and ±100 the full control effect; nearly all actives have a fitted effect of over 60% in size
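Parental KB-3-1 adenocarcinoma cells in phenol-red-free DMEM with 10% FBS were pin-treated with compounds at several concentrations, incubated 72 h at 37 °C, and viability read by CellTiter-Glo luminescence; concentration-effect curves were fitted after normalization.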
PTAP TSG101 blk: blocks PTAP/TSG101 interaction to inhibit HIV-1 budding | AID 493005 | Fluorescence polarization, FITC-PTAP peptide / Tsg101 binding | Q99816 | 340,000 tested, under 10 active | Potency, µM (series often up to 115 µM), inactives show top-dose activity change, negative = inhibition, hits mostly inhibitors; active means well fitted inhibition curve with a large enough effect in the main read-out, with a control signal flat, not every such curve was filed as active; inconclusive means small, poorly fitted or top-dose-only effect, or effect the other way, or a change in a side signal; inactive means no such curve, though single readings can be large or run the other way; further: % of control where 0% means no effect
Target sequence (Q99816 whole entry, looked up): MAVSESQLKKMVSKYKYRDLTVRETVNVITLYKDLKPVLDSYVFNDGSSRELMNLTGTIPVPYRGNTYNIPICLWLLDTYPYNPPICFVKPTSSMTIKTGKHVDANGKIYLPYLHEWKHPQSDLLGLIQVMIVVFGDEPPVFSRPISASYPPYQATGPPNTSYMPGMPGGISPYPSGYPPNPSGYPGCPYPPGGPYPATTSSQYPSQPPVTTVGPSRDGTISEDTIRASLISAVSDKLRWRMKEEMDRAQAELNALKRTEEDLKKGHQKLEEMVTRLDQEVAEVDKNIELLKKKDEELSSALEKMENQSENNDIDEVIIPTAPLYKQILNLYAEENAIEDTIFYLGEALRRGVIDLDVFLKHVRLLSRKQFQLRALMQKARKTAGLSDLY
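Fluorescence anisotropy tracks displacement of a FITC-tagged PTAP peptide (50 nM) from the Tsg101 binding domain (10 uM), following a 20 min room-temperature incubation at pH 7.5.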
Numbers without * were called inactive; i = inactive; ? = inconclusive; . = not tested or not shown; ! = not active in a repeat; [ ] = dose if it differs, or a comment. Unless noted, the call rests on the fitted dose curve; in most records, active means well fitted curve in the direction sought with a large enough effect; inconclusive means small, poorly fitted or top-dose-only effect, or another doubt; inactive means no such curve, though single readings can be large; an effect the other way counts as inactive or inconclusive. Potency means the concentration at half of the fitted maximal effect.

SMILES	SW480 rerep	PINK1 modulator	MCF10A rerep	KB-V1 MDR tox	KB-3-1 tox	PTAP TSG101 blk
CCOC(=O)/C(=N\Nc1ccccc1Cl)N1CCN(Cc2ccccc2)CC1	-1%	17%	?	3.7µM*	i	1%
Cc1ccnc(NC(=O)c2ccc(C(=O)c3ccccc3)cc2)c1	7%	0%	?	21µM*	?	-2%
O=Cc1cc(-c2ccccc2)[nH]c1-c1ccccc1	-5%	3%	6.5µM*	i	i	0%
CC(C)n1ncc2c(C(=O)Nc3ccc(S(C)(=O)=O)cc3)cc(C3CC3)nc21	-3%	-1%	-9%	i	i	-10%
CCCc1nc(NCc2ccncc2)c2nnn(Cc3ccccc3F)c2n1	-7%	-1%	-2%	?	i	-5%
Cc1cc(C)c(OCCOCCN2CCN(C)CC2)c(Cl)c1	-34%	-2%	5.8µM*	i	i	-1%
Cc1ccnc(NC(=S)NC(=O)/C=C/c2ccco2)c1	?	18%	?	8.2µM*	10µM*	0%
CCCOc1ccc(CCc2n[nH]c(=S)n2-c2ccccc2)cc1	-8%	0%	1%	i	i	2%
CCc1ccccc1NC(=O)Cn1c(=O)n(-c2ccc(C)c(C)c2)c(=O)c2oc3ccccc3c21	.	4%	.	.	.	.
CCCCNc1nc2ccccc2nc1NS(=O)(=O)c1ccc(F)cc1	0%	-1%	?	?	i	-3%
O=C(Cn1c(NCCCO)nc2ccccc21)c1ccco1	?	1%[38.3 µM]	18µM*	i	i	-11%
CC(C)n1c(=N)c(C(=O)NCCc2ccccc2)cc2c(=O)n3ccccc3nc21	23µM*	0%	13µM*	?	i	1%
COC(=O)c1c(NC(=O)CN2CCC3(O)CCCCC3C2c2ccc(F)cc2)sc(C)c1C (stereo unspecified)	?	7%	?	16µM*	i	-4%
COC(=O)/C(=C1\OC(=O)C(c2ccccc2)C1=O)c1ccccc1 (stereo unspecified)	.	2%	.	.	.	.
CC(=O)c1nn(-c2ccccc2)cc1C(=O)c1cccc(Br)c1	?	6%	1.6µM*	i	i	-9%
Cc1cccc(N2CCN(c3nc4ccc(C(=O)c5ccccc5)cc4n4cnnc34)CC2C)c1 (stereo unspecified)	.	0%	.	i	i	.
Cc1ccnc(NC(=O)c2cccc(S(=O)(=O)NCc3ccccc3)c2)c1	-1%	1%	10%	i	i	-3%
Cc1cc(-c2cc(-c3ccccc3)on2)nc(NCC2CC2)n1	1%	4%	18µM*	?	i	0%
CCC1CN(Cc2cn[nH]c2-c2ccc(F)cc2)Cc2cc(OC)ccc2O1 (stereo unspecified)	.	6%	.	.	.	.
CSc1ccc(CCNC(=O)CCc2c(C)nc3c(-c4ccccc4)c(C)nn3c2C)cc1	.	6%	.	i	i	.
CN(NC(=O)Nc1ccccc1)c1cnn(C)c(=O)c1Cl	3%	2%	2.3µM*	?	i	-6%
Nc1nonc1C(=O)NCCNCc1cc(Br)ccc1OCc1ccc(F)cc1	-1%	.	?	?	11µM*	-8%
Cc1c(C(=O)N(C)CCOc2ccccc2)oc2c(Cl)cccc12	0%	4%	?	21µM*	i	0%
Cc1ccc(NC(=O)COC(=O)C2(c3ccc(Cl)cc3)CCCC2)cc1	?	?	21µM*	i	?	0%
Clc1ccccc1CSc1nncn1NC/C=C/c1ccccc1	-1%	0%	10%	21µM*	i	-3%
SMILES	SW480 rerep	PINK1 modulator	MCF10A rerep	KB-V1 MDR tox	KB-3-1 tox	PTAP TSG101 blk
COc1ccc(OC)c2[nH]c(=O)c(CCNC(=O)C3CCCCC3)cc12	-4%	-3%	-12%	9.2µM*	i	-6%
Cc1nnc(NC(=O)C2CC(=O)N(Cc3ccccc3)C2)s1 (stereo unspecified)	-1%	2%	8%	i	i	-6%
O=C(Nc1cccc(Cl)c1)c1ccc(F)c(S(=O)(=O)N2CCN(c3ccccn3)CC2)c1	0%	1%	23µM*!	?	?	-3%
O=C(CCCCCn1c(=S)[nH]c2ccc(N3CCOCC3)cc2c1=O)NCc1ccc2c(c1)OCO2	?	4%	?	i	?	1%
COc1ccc(OC)c(Nc2cc(C)nc3nc(C)nn23)c1	?	11%	?	21µM*	7.3µM*	-6%
Cc1sc(NC(=O)CN2CCOCC2)nc1-c1ccc2c(c1)CCN2S(=O)(=O)c1ccccc1	-1%	2%[38.3 µM]	?	4.1µM*	?	-14%
O=C(COc1ccc(S(=O)(=O)N2CCCCC2)cc1Cl)N1CCCC1	-3%	3%	?	i	i	-1%
COc1cc(NC(=O)c2ccccn2)cc(OC)c1OC	-69%	-2%	8%	i	i	-6%
Cc1cccn2c(=O)c3cc(C(=O)NC(C)c4ccccc4)c(=N)n(CCCn4ccnc4)c3nc12 (stereo unspecified)	16µM*	2%	21µM*	i	?	0%
O=C(C1CCCCC1)N1C[C@@H](O)[C@H](n2cc(-c3ccc(F)cc3)nn2)C[C@@H]1c1ccccc1	.	2%	.	i	18µM*	.
O=C(NCCCn1ccnc1)c1cn(-c2ccccc2)nc1-c1ccc(F)cc1	4%	0%[38.3 µM]	4%	i	i	4%
COc1ccc(-c2cc(C(=O)N3CCN(c4ccccn4)CC3)c3ccccc3n2)cc1	21µM*	8%[38.3 µM]	?	i	i	-4%
Cn1cccc1/C=C1\Cc2ccccc2C1=O	5%	3%	8%	i	i	1%
COc1ccc(S(=O)(=O)Nc2ccccc2C(=O)NCc2cccnc2)cc1	?	4%	?	i	i	-3%
Cc1ccc(CNc2nc3ccccc3n3c(C)nnc23)cc1	.	6%	.	?	i	.
